# Measured values reported in PubChem BioAssay.
# Active and inactive are the calls of the source.
# Tests used:
# [1] = system: Plasmodium falciparum Sir2 (PF13_0152, Sir2A); experiment: pfSir2 binders on small-molecule microarrays, primary screen, biochemical, small-molecule microarray, 635 nm fluorescence (AID 1098); settings: small-molecule microarray binding, fluorescence 635 nm; higher = more signal;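 further: score merges spot fluorescence intensity with its signal-to-noise ratio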
# [2] = small-molecule microarray binders of probe aDKK1, primary screen, biochemical, biotinylated probe, 635/667 nm fluorescence (AID 1099); settings: higher = more signal;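 further: score merges 667nm spot fluorescence with signal to noise across triplicate slides; reference of the scale not given here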
# [3] = small-molecule microarray binders of probe aCHRDL2, primary screen, biochemical, biotinylated probe, 635/667 nm fluorescence (AID 1100); settings: higher = more signal
# [4] = splicing luciferase reporter signal modulators, primary screen, spliceosome inhibition project, cell-based, HEK293, splice +/- reporter (AID 1101); settings: luminescence, 24 h, higher = more signal, called active from +8 up or from −8 down;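 further: HEK293 cells carrying a splicing-competent luciferase reporter gene; test concentration not given here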
# [5] = target: Fibroblast growth factor 10 (Homo sapiens) (UniProt O15520); experiment: FGF10 binders on small-molecule microarrays, primary screen, biochemical, small-molecule microarray, 635 nm fluorescence (AID 1102); settings: FGF10 binding, fluorescence 635 nm, higher = more signal
# Chain of Fibroblast growth factor 10 (Homo sapiens) (O15520 whole entry, looked up): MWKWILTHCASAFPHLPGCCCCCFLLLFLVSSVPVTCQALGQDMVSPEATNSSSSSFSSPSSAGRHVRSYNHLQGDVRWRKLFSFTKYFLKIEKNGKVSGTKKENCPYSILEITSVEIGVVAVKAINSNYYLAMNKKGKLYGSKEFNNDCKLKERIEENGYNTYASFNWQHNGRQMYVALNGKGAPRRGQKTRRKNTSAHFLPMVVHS
# [6] = system: glycogen synthase kinase-3 (GSK3A per assay name; protocol says GSK3B); experiment: GSK3 binders on small-molecule microarrays, primary screen, biochemical, small-molecule microarray, 635 nm fluorescence, GSK3A (AID 1103); settings: small-molecule microarray binding, fluorescence 635 nm; higher = more signal; further: the record names both GSK3A and GSK3B
# [7] = target: Epidermal growth factor receptor (Homo sapiens) (UniProt P00533); experiment: EGFR binders on small-molecule microarrays, primary screen, biochemical, small-molecule microarray, 635 nm fluorescence (AID 1104); settings: EGFR binding, higher = more signal;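 further: score merges 667 nm emission intensity with spot signal to noise over triplicate slides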
# Chain of Epidermal growth factor receptor (Homo sapiens) (P00533 whole entry, looked up): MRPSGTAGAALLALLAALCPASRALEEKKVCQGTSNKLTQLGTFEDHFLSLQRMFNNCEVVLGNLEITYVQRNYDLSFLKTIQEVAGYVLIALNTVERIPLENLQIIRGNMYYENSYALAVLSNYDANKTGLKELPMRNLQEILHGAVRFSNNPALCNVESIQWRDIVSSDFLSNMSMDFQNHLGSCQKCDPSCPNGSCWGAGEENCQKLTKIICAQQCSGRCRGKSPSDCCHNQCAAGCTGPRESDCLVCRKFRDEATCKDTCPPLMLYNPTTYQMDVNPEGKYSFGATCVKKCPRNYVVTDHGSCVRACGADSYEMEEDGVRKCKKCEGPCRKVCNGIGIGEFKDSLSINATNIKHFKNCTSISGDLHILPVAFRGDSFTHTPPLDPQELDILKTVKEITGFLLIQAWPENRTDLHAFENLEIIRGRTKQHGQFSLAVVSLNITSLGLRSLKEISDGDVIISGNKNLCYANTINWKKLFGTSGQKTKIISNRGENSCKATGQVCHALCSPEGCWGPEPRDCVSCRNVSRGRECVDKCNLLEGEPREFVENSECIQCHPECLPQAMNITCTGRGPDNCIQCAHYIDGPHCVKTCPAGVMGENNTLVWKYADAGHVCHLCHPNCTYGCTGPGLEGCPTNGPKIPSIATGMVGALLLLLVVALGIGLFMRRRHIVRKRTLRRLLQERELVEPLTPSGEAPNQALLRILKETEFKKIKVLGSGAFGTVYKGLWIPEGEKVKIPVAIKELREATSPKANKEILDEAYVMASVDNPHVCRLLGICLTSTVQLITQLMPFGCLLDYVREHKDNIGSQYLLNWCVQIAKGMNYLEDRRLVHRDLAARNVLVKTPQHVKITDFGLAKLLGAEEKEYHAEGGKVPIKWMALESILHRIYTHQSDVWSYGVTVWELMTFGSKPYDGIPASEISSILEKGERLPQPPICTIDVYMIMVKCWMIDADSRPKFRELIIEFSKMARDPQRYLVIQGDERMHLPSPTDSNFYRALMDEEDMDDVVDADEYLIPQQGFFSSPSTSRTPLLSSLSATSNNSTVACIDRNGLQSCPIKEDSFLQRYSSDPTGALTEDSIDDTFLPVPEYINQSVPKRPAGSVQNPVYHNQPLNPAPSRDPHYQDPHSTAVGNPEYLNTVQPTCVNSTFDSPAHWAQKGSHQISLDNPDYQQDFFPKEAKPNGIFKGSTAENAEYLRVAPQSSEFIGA
# [8] = target: Follistatin-related protein 3 (Homo sapiens) (UniProt O95633); experiment: FSTL3 binders on small-molecule microarrays, primary screen, biochemical, small-molecule microarray, 635 nm fluorescence (AID 1105); settings: FSTL3 binding, higher = more signal;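 further: score merges emission near 667 nm and signal to noise per printed spot across three slides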
# Chain of Follistatin-related protein 3 (Homo sapiens) (O95633 whole entry, looked up): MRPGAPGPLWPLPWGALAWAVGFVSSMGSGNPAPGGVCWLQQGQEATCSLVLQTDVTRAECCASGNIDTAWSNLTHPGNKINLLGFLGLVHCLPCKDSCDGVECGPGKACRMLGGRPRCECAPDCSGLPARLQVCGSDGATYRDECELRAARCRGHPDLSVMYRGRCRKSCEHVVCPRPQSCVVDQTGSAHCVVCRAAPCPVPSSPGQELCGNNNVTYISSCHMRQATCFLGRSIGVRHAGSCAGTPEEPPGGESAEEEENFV
# [9] = target: Dickkopf-related protein 1 (Homo sapiens) (UniProt O94907); experiment: DKK1 binders on small-molecule microarrays, primary screen, biochemical, small-molecule microarray, 635 nm fluorescence scan (AID 1106); settings: DKK1 binding, higher = more signal;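 further: score merges emission near 667 nm with signal to noise over three replicate slides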
# Chain of Dickkopf-related protein 1 (Homo sapiens) (O94907 whole entry, looked up): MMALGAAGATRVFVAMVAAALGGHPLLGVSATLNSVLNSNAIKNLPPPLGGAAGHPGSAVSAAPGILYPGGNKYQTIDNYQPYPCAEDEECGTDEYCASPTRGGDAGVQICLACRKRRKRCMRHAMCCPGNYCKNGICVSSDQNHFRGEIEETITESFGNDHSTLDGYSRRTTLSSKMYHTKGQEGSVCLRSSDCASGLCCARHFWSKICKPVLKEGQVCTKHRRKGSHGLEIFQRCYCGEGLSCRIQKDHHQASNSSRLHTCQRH
# [10] = system: Inhibin beta A chain (activin A); experiment: INHBA (activin A) binders on microarrays, primary screen, biochemical, small-molecule microarray, 635 nm fluorescence scan (AID 1107); settings: small-molecule microarray binding, higher = more signal;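 further: mouse activin A protein probed at 4.33 µg/mL on printed slides; score merges bound-protein fluorescence near 667 nm with spot signal-to-noise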
SMILES,composite z-score [1],composite z-score [2],composite z-score [3],z-score [4],composite z-score [5],composite z-score [6],composite z-score [7],composite z-score [8],composite z-score [9],composite z-score [10]
COC(=O)[C@@]1(Cc2ccccc2)N=C(c2ccc(OCCCO)cc2)O[C@H]1c1ccccc1,1.65,0.206,0.893,6.38 (inactive),0.0071,0.319,-1.08,-1.05,-0.862,0.599
CCOC(=O)C[C@H]1[C@H](OC(=O)c2ccccc2-c2ccccc2)[C@@H](NC(=O)CC(C)C)c2cc(OCCCO)ccc2N1C(=O)Cc1ccc(OC)cc1,0.0681,-0.235,0.0198,-0.284 (inactive),0.215,-0.199,-0.0484,-0.305,-0.239,0.328
CC(C)C(=C=CC[C@@H](O)c1ccc(OCCO)cc1)C[C@@H](O)c1ccccn1,0.595,-0.0166,-0.495,0.106 (inactive),1.6,0.854,0.124,1.06,1.76,0.59
CCCC[C@H]1OB(O)C[C@H]2C1=C(COC)Cn1c(=O)n(-c3ccccc3)c(=O)n12,-0.0483,-0.383,-0.738,0.271 (inactive),0.516,0.302,0.54,0.517,0.465,0.95
C=CCN1C(=O)[C@]2(O[C@H](CCn3cc([C@H](O)c4ccccc4)nn3)[C@@H]([Si](C)(C)c3ccc(OC)cc3)[C@@H]2C)c2cc(N3CCC3=O)ccc21,1.48,-0.29,0.224,-0.619 (inactive),0.864,0.169,0.0043,0.306,0.815,0.619
Cc1ccc(S[C@]2(C(=O)NCCCN(C)C)CC(=O)N(Cc3cc(C(F)(F)F)cc(C(F)(F)F)c3)[C@@H]2c2ccc(CO)cc2I)cc1,-0.0355,0.703,0.879,-0.0675 (inactive),-0.833,-2.21,-1.18,-1.71,-1.53,0.835
C=C[C@H](OC)[C@@H](OC(=O)Nc1ccc(OC)cc1)c1ccc(O)c(F)c1,0.68,-0.446,0.3,-1.27 (inactive),-0.0655,-0.499,-1.49,-1.19,-1.16,-0.25
O=C1O[C@@H](c2ccccc2)[C@@H](c2ccccc2)N2[C@@H](c3ccccc3OCCO)[C@]3(C(=O)Nc4ccc(C#CC5=CCCCC5)cc43)[C@@H](C(=O)N3CCCCCCC3)[C@H]12,2.01,2.94,1.63,-1.06 (inactive),1.54,1.39,1.81,1.75,2.56,1.8
CC(C)N1C(=O)[C@@]2(Cc3ccccc31)c1ccccc1C(=O)N(Cc1ccccc1Cl)[C@H]2c1ccc(CO)cc1,0.465,-0.0724,0.621,-1 (inactive),-1,-1.24,-1.25,-0.785,-0.979,0.781
COc1cc2c(cc1O)C(c1cccs1)N(C)CC2 (stereo not given),0.0826,-0.287,0.0135,0.153 (inactive),-0.654,-0.995,0.0174,-0.558,-0.332,0.0723
O[C@@H](Cc1ccccc1)[C@H]1C2C=CCCC=C2CN1Cc1cccc(Cl)c1 (stereo not given in full),0.77,-0.0422,-0.284,-0.381 (inactive),0.9,1.08,0.231,1.24,0.496,0.296
CNS(=O)(=O)c1ccc(C)cc1,0.3,-0.0385,-0.446,-1.07 (inactive),0.648,0.674,0.434,0.688,1.14,-1.89
O=C1C2C=CC(C(O)c3cccc4ccccc34)N(Nc3ccccc3F)C2C(=O)N1c1ccccc1 (stereo not given),0.927,0.977,1.02,-0.05 (inactive),0.606,1.18,0.172,0.79,-0.311,0.723
Cc1ccc(S[C@]2(C(=O)NC3CC3)CC(=O)N(Cc3ccccc3)[C@@H]2c2ccc(CO)cc2I)cc1,0.562,0.0491,0.717,-1.21 (inactive),-0.794,-0.281,-1.34,-1.37,-1.59,0.5
COc1ccc(C#Cc2ccc3c(c2)[C@]2(C(=O)N3)[C@H](C(=O)Nc3nc4ccccc4s3)[C@H]3C(=O)O[C@H](c4ccccc4)[C@H](c4ccccc4)N3[C@@H]2c2ccc(O)cc2)cc1,1.15,1.06,0.144,-0.444 (inactive),1.43,1.25,0.516,1.48,0.63,1.09
CCOC(=O)C[C@H]1[C@H](OC(=O)c2ccc(C(=O)c3ccccc3)cc2)[C@@H](NC(=O)c2ccc3ccccc3n2)c2cc(OCCCO)ccc2N1C(=O)c1ccccc1,0.772,0.177,0.628,0.305 (inactive),0.719,1.28,-0.278,0.806,0.271,-0.177
O=C1C2C=CC(C(O)Cc3ccccc3)N(n3cnnc3)C2C(=O)N1Cc1ccccc1 (stereo not given),0.386,0.73,0.868,-0.195 (inactive),0.33,0.0704,-0.216,-0.294,-0.387,0.825
C=CCOC(=O)[C@H]1[C@@H]2C(=O)O[C@@H](c3ccccc3)[C@@H](c3ccccc3)N2[C@@H](c2ccc(OCCOC(=O)[C@@H]3C[C@@H]4C(=O)N[C@@H](CC(C)C)C(=O)N4[C@@H]3c3ccc(O)cc3)cc2)[C@]12C(=O)Nc1ccccc12,1.58,0.105,0.257,0.426 (inactive),1.26,1.3,0.671,1.3,0.675,-0.233
[N-]=[N+]=Nc1ccccc1[C@H]1OC(c2ccc(OCCCO)cc2)=N[C@@]1(CCS(=O)(=O)c1ccccc1)C(N)=O,1.53,1.01,1.37,-1.36 (inactive),1.12,0.915,-0.541,-0.0805,0.0979,1.26
COCCOC(=O)N1C(=O)[C@@]2(c3ccccc31)[C@H](C(=O)N1CCc3cc(OC)c(OC)cc3C1)[C@H]1C(=O)O[C@H](c3ccccc3)[C@H](c3ccccc3)N1[C@@H]2c1ccc(OCCO)cc1,1.33,0.232,0.395,-1.27 (inactive),1.15,1.01,0.565,0.473,0.235,0.0475
C=CCOC(=O)[C@@H]1[C@H]2C(=O)O[C@H](c3ccccc3)[C@H](c3ccccc3)N2[C@H](c2ccc(OCCOC(=O)[C@H]3C[C@H]4C(=O)N5CCC[C@H]5C(=O)N4[C@H]3c3ccc(O)cc3)cc2)[C@@]12C(=O)Nc1ccc(I)cc12,1.62,0.158,0.0375,-1.27 (inactive),1.17,1.34,0.785,1.14,0.986,0.379
